We go through ten compounds from PubChem BioAssay (Tox21).

“And” between values parts separate entries of the source, which are not always exact repeats. Equal values may be shown once. Records with an inconclusive call do not appear. A structure can be active in one record and inactive in another. The source made the active and inactive calls. Unless noted, calls follow the shape of the dose curve; as a rule, active = well fitted curve in the direction sought with a large enough effect in the repeat runs; inconclusive = weak or mixed curves; inactive = no such curve, though single readings can be large; an effect the other way counts as inactive or inconclusive.

A short description of assay [1]: qHTS assay to identify small molecule antagonists of the glucocorticoid receptor (GR) signaling pathway - cell viability counter screen (AID 720693). Also: nearly all actives have a fitted effect of over 55% in size.
The nature of assay [2]: qHTS assay for identifying genotoxic compounds that show differential cytotoxicity against isogenic chicken DT40 cell lines with known DNA damage response pathways - wild type cell line (AID 743012). Also: nearly all actives have a fitted effect of over 60% in size. Also: potency is read from the fitted curve at half-maximal effect. The procedure, abridged:
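Luminescent ATP viability signal (CellTiter-Glo, 30 min RT) recorded after wild type DT40 cells were incubated with compounds for 40 h at 37 C/5% CO2.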
(In general: Quantitative high-throughput screening tests each substance at several concentrations.)

The nature of assay [3]: qHTS assay for identifying genotoxic compounds that show differential cytotoxicity against isogenic chicken DT40 cell lines with known DNA damage response pathways - Rev3 mutant cell line (AID 743014). Also: nearly all actives have a fitted effect of over 55% in size. Also: potency is read from the fitted curve at half-maximal effect.
Assay [4] is described as follows: qHTS assay to identify small molecule antagonists of the androgen receptor (AR) signaling pathway - cell viability counter screen (AID 743033; also: nearly all actives have a fitted effect of over 45% in size).
Assay [5] concerns the target Androgen receptor (Homo sapiens) (UniProt P10275). Put plainly: qHTS assay to identify small molecule antagonists of the androgen receptor (AR) signaling pathway (AID 743035; active = well fitted inhibition curve with a large enough effect in the signal ratio in the repeat runs, not every such curve was filed as active; the % refers to the signal ratio). In short, it runs like this:
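Quantitative HTS of the Tox21 10K library used HEK293 AR-UAS-bla cells stimulated with R1881 alongside compound for 16 h at 37C, followed by beta-lactamase FRET detection (LiveBLAzer B/G, 2 h, RT).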

For assay [6] the target is unchanged. Put plainly: qHTS assay to identify small molecule agonists of the androgen receptor (AR) signaling pathway (AID 743036; active = well fitted activation curve with a large enough effect in the signal ratio in the repeat runs, with a control signal flat, not every such curve was filed as active; the % refers to the signal ratio). The procedure, abridged: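 Activation was read as beta-lactamase FRET signal from LiveBLAzer B/G substrate, added for 2 h at room temperature. Before that, GeneBLAzer AR-UAS-bla GripTite (HEK293) cells had 16 h compound exposure at 37C.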

For assay [7] the target is unchanged. Put plainly: qHTS assay to identify small molecule agonists of the androgen receptor (AR) signaling pathway using the MDA cell line (AID 743040; also: nearly all actives have a fitted effect of over 20% in size). In short, it runs like this: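 Testing was done with the MDA-kb2 AR-luc line, a human breast carcinoma stably transfected with MMTV-luciferase containing AR and GR response elements. Cells were exposed 16 h at 37C before ONE-Glo luminescence detection.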

The nature of assay [8]: qHTS assay to identify small molecule antagonists of the androgen receptor (AR) signaling pathway using the MDA cell line - cell viability counter screen (AID 743041; also: nearly all actives have a fitted effect of over 45% in size). The procedure, abridged: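 Compound exposure lasted 16 h at 37C in MDA-kb2 AR-luc cells stimulated with R1881. Protease-based CellTiter-Fluor reagent was applied for the final 30 min and fluorescence measured.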

The target of assay [9] is Androgen receptor (Homo sapiens) (UniProt P10275). Put plainly: qHTS assay to identify small molecule antagonists of the androgen receptor (AR) signaling pathway using the MDA cell line (AID 743042; also: nearly all actives have a fitted effect of over 55% in size). In short, it runs like this: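 MDA-kb2 breast carcinoma cells carrying MMTV-luciferase (AR/GR responsive) were co-treated with compounds and the agonist R1881 for 16 h at 37C. Inhibition read as ONE-Glo luminescence; CellTiter-Fluor fluorescence measured in parallel for cytotoxicity.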

A short description of assay [10]: qHTS assay to identify small molecule antagonists of the thyroid receptor (TR) signaling pathway - cell viability counter screen (AID 743064). Also: nearly all actives have a fitted effect of over 50% in size. Also: potency is read from the fitted curve at half-maximal effect. In short, it runs like this: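 In-well cytotoxicity read by CellTiter-Fluor (30 min, 37 C) following 23.5 h exposure of GH3 cells bearing a TRE-luciferase sensor. Compounds were added alongside 1 nM (final) T3 to drive TR transactivation.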

Assay [11] is described as follows: qHTS assay to identify small molecule antagonists of the thyroid receptor (TR) signaling pathway (AID 743065). Also: nearly all actives have a fitted effect of over 55% in size. Also: potency is read from the fitted curve at half-maximal effect. The procedure, abridged:
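GH3.TRE-Luc rat pituitary cells (two TREs driving luciferase) were dosed with compound, then stimulated with 1 nM T3 (final) for 23.5 h at 37 C. ONE-Glo luminescence was the read-out, with CellTiter-Fluor fluorescence as the cytotoxicity counter-screen.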

Assay [12] deals with thyroid hormone receptor (rat, GH3 cells). Put plainly: qHTS assay to identify small molecule agonists of the thyroid receptor (TR) signaling pathway (AID 743066; calls by dose curve).
The target in assay [13] is Estrogen receptor (Homo sapiens) (UniProt P03372). Put plainly: qHTS assay to identify small molecule antagonists of the estrogen receptor alpha (ER-alpha) signaling pathway (AID 743069; active = well fitted curve in the direction sought with a large enough effect in the signal ratio in the repeat runs, not every such curve was filed as active; the % refers to the signal ratio). In short, it runs like this: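 In this cell-based reporter format, GripTite HEK293 cells harbouring ER-alpha-UAS-bla were grown overnight with 2% charcoal-stripped FBS, dosed with DMSO-dissolved compounds, then challenged with 17beta-estradiol. After 18 hr at 37C, beta-lactamase activity was detected by FRET fluorescence.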

Assay [14] is described as follows: qHTS assay to identify small molecule antagonists of the estrogen receptor alpha (ER-alpha) signaling pathway - cell viability counter screen (AID 743074; calls by dose curve; also: nearly all actives have a fitted effect of over 45% in size).
Assay [15] concerns the target Estrogen receptor (Homo sapiens) (UniProt P03372). Put plainly: qHTS assay to identify small molecule agonists of the estrogen receptor alpha (ER-alpha) signaling pathway (AID 743075; calls by dose curve).
Assay [16] shares this target. Put plainly: qHTS assay to identify small molecule agonists of the estrogen receptor alpha (ER-alpha) signaling pathway using the BG1 cell line (AID 743079). Also: nearly all actives have a fitted effect of over 20% in size.
A short description of assay [17]: qHTS assay to identify small molecule antagonists of the estrogen receptor alpha (ER-alpha) signaling pathway using the BG1 cell line (AID 743080; calls by dose curve;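 also: BG1 cells stimulated with 17beta-estradiol alongside compound; series mostly up to about 70 µM; nearly all actives have a fitted effect of over 25% in size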). In short, it runs like this: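 Readout is ONE-Glo luminescence, taken 30 min at room temperature after reagent addition, preceded by a CellTiter-Fluor viability read; BG1-Luc-4E2 cells had received compound and 17beta-estradiol for 21.5 h at 37 C.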

Assay [18] can be described thus: qHTS assay to identify small molecule antagonists of the estrogen receptor alpha (ER-alpha) signaling pathway using the BG1 cell line - cell viability counter screen (AID 743081).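 Also: compound given together with 17beta-estradiol as the ER stimulus; series mostly up to about 70 µM; nearly all actives have a fitted effect of over 45% in size.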
A further assay has as its target Aromatase (Homo sapiens) (UniProt P11511). Put plainly: qHTS assay to identify aromatase inhibitors (AID 743083).
The nature of assay [19]: qHTS assay for identifying genotoxic compounds that show differential cytotoxicity against isogenic chicken DT40 cell lines with known DNA damage response pathways - Rad54/Ku70 mutant cell line (AID 743015). Also: nearly all actives have a fitted effect of over 60% in size. Also: potency is read from the fitted curve at half-maximal effect.

Sequence of Estrogen receptor (Homo sapiens) (P03372 whole entry, looked up): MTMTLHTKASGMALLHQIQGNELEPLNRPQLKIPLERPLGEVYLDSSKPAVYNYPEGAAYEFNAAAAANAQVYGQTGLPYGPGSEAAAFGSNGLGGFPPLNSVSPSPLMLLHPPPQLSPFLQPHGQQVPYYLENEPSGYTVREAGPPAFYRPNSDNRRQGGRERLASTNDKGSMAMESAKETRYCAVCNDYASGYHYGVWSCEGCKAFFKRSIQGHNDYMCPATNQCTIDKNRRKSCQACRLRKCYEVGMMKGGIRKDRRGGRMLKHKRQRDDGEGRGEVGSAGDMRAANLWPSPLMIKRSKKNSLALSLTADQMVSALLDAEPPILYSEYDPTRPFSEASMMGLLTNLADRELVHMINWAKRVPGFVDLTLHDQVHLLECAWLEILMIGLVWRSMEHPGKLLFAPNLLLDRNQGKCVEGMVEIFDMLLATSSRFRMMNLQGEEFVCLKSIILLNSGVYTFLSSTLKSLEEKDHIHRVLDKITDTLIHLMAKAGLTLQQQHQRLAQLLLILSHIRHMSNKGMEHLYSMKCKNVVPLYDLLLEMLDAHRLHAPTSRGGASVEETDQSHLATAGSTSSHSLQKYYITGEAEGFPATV
Sequence of Androgen receptor (Homo sapiens) (P10275 whole entry, looked up): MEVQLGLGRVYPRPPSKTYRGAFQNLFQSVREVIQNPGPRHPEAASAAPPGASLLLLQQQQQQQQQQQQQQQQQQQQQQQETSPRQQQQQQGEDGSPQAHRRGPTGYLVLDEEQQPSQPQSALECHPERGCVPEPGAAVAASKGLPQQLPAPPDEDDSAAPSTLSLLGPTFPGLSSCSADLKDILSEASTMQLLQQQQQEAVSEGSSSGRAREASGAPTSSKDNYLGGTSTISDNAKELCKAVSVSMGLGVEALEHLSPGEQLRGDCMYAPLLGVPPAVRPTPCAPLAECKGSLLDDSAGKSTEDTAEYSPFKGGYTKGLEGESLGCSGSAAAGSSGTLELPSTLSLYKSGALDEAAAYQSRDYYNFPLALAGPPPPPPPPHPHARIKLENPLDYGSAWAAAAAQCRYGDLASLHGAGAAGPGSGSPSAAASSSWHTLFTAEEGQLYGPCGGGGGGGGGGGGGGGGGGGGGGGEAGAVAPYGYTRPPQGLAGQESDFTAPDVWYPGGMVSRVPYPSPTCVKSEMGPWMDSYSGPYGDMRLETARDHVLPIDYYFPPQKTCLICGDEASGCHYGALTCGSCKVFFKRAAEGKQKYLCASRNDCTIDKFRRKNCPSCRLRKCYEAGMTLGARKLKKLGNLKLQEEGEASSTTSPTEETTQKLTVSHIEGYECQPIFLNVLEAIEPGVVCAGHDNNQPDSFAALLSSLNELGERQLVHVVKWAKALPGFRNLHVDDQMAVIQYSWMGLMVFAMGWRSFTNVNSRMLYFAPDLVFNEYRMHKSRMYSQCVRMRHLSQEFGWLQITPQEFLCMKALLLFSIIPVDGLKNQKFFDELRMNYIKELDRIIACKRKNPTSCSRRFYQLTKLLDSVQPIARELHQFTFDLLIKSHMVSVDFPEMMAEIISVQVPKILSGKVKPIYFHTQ
Sequence of Aromatase (Homo sapiens) (P11511 whole entry, looked up): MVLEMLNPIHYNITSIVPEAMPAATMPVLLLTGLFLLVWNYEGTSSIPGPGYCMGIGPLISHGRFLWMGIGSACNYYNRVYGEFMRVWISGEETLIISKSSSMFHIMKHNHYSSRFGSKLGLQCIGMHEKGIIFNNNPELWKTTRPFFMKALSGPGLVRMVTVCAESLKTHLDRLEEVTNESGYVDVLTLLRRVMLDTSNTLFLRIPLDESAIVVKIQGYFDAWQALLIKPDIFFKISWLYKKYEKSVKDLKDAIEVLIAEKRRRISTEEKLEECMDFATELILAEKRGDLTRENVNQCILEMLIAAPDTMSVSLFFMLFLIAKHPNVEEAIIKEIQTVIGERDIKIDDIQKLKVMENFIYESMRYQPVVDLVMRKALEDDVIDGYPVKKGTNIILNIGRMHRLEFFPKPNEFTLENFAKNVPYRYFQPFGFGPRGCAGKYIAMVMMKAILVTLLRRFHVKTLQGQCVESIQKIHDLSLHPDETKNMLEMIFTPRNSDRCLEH

As to `Nc1cccc(S(=O)(=O)O)c1`, the outcome in assay [1], in [4], in [6], in assay [9], in [12] and in assay [15] was inactive. For the same compound, the compound was called inactive in assay [17]. Further, the Potency result in [2], in assay [3], in assay [5], in assay [7], in [8] and in [10] was “inactive” each time. The Potency result (in assay [11]; in assay [13]; in assay [14]; in [16]; in [18]; in the assay with Aromatase (Homo sapiens)) was “inactive” throughout.

As to `CCC(=O)Nc1ccc(O)cc1`, the compound was classed as inactive in [1], in [4], in [12], in assay [15] and in [17]. Further, the Potency entry in assay [2], in [3], in [8], in [10], in assay [11] and in assay [13] was “inactive” each time. The Potency result (in [14]; in assay [16]; in [18]; with Aromatase (Homo sapiens)) was “inactive” throughout.

Consider `C=CC(C)(O)CC/C=C(\C)CCC=C(C)C` (configuration not stated), for which the compound was classed as inactive in [1], in assay [4] and in [12]. Besides, the Potency entry in assay [2], in assay [8], in assay [10], in assay [11], in assay [14] and in assay [18] was “inactive” each time. Besides, the Potency result with Aromatase (Homo sapiens) is “inactive”. Besides, the Potency result in assay [3] was “inactive and 4.33 µM (active)”.

With `CCc1nnc(NS(=O)(=O)c2ccc(N)cc2)s1`, the result in assay [1], in [4] and in [12] was inactive. The Potency result in assay [2], in [3], in [19], in [10], in [11] and in assay [18] was “inactive” throughout. In addition, in the assay with Aromatase (Homo sapiens), the Potency entry is “inactive”.

For `CN1CCC[C@@H]1Cc1c[nH]c2ccc(CCS(=O)(=O)c3ccccc3)cc12`, the result in assay [1], in assay [4] and in [12] was inactive. For the same compound, the Potency was 26.6 µM (active) in assay [2], 33.5 µM (active) in assay [3], 29.8 µM (active) in assay [19] and 21.1 µM (active) in assay [11]. The Potency result (in assay [8]; in [14]; in the assay with Aromatase (Homo sapiens)) was “inactive” throughout.

`CN(C)C(=O)NC1(c2ccccc2)CCN(CCC[C@]2(c3ccc(Cl)c(Cl)c3)CCCN(C(=O)c3ccccc3)C2)CC1`: the compound was classed as inactive in assay [1], in assay [15] and in assay [17]. The Potency in [2] is 10.3 µM (active); in assay [19], 9.2 µM (active); in assay [10] it was 5.17 µM (active); in assay [11], 11.6 µM (active). Further, the Potency result (in assay [13]; in assay [14]; in [16]; in the assay with Aromatase (Homo sapiens)) was “inactive” each time.

`CCOc1ccc(NC(N)=O)cc1`: the compound was called inactive in assay [1], in assay [4], in assay [12], in assay [15] and in assay [17]. For the same compound, the Potency entry in assay [2], in assay [19], in assay [8], in [10], in assay [11] and in [13] was “inactive” in each case. Besides, the Potency result (in [14]; in assay [18]; with Aromatase (Homo sapiens)) was “inactive” in each case.

Regarding `CC(C)NCC(O)COc1ccc(CCOCC2CC2)cc1` (configuration not stated), the outcome in assay [1], in assay [4] and in assay [12] was inactive. Further, the Potency in assay [2] and in [19] was 29.8 µM (active) in each case. Further, the Potency result (in assay [8]; in [10]; in assay [14]; in assay [18]; with Aromatase (Homo sapiens)) was “inactive” each time.

For `CC(C)OC(C)C`, the compound was called inactive in assay [1], in assay [4], in [12], in assay [15] and in [17]. Besides, the Potency entry in assay [2], in [8], in assay [10], in assay [11], in assay [13] and in assay [14] was “inactive” each time. Also, the Potency entry (in assay [16]; in assay [18]; with Aromatase (Homo sapiens)) was “inactive” throughout.

For the compound `CCCCCCCCCC/C=C/C#N`, the result in assay [1], in assay [4], in assay [12], in assay [15] and in assay [17] was inactive. The Potency entry in assay [2], in assay [19], in assay [11], in assay [13], in [14] and in assay [16] was “inactive” in each case. The Potency result (in assay [18]; with Aromatase (Homo sapiens)) was “inactive” each time.
